Compounds with a hit are over-represented: about 0.51% of the library has one in this group of screens.
FMDV RLuc: FMDV antiviral activity by Renilla signal; actives 0.32% (n = 120,000); Potency, µM (highest dose often 57.5 µM), actives largely listed as inhibitors; AID 1745857; FMDV replicon cells, Renilla luciferase signal; also: nearly all actives have a fitted effect of over 55% in size
FMDV FLuc: antivirals against foot and mouth disease virus; FMDV antiviral cell assay, firefly luciferase signal; Potency, µM (highest dose often 57.5 µM), hits mostly inhibitors; actives 0.23% (n = 120,000); also: nearly all actives have a fitted effect of over 60% in size
Each line names hits and unclear results; the compound was inactive in the other large screens. Calls follow the shape of the full dose curve.

O=C(NCCc1ccc(F)cc1)c1cc2ccccc2[nH]1	none
CSc1ccc(NC(=O)c2ccc3c(c2)NC(=O)CCS3)cc1	FMDV RLuc 10µM, FMDV FLuc inconclusive
CC(C)Sc1nc2c(c(=O)n(C)c(=O)n2C)n1Cc1ccccc1Cl	none
COc1ccc(/C=C\c2onc(C)c2S(=O)(=O)N2CCC(C(=O)Nc3ccc(C)c(F)c3)CC2)cc1	none
Cc1cccc(NC(=O)CC2(C(=O)O)CCCCC2)c1	none
CN(C)S(=O)(=O)c1ccc(-c2nc(C#N)c(N3CCCCCC3)o2)cc1	none
CCOc1ccc(Nc2nc(N3CCOCC3)c3cnn(C)c3n2)cc1	none
CNC(=O)c1ccc2c(c1)NC(=O)CCS2	none
Cn1c(=O)c2c(nc(Cl)n2CC(=O)N(C2CCCCC2)C2CCS(=O)(=O)C2)n(C)c1=O (stereo not given)	none
CCn1c(CCc2cccc(NC(=O)c3ccc(C#N)cc3)c2)nc2ccccc21	FMDV RLuc 11.2µM, FMDV FLuc 14.1µM
Nc1c(N(Cc2ccco2)C(=O)COc2ccc3ccccc3c2)c(=O)[nH]c(=O)n1Cc1ccccc1	none
Cc1cccc(OCc2nc3c4c(ncn3n2)OC2=C(C(=O)CCC2)C4c2ccco2)c1C (stereo not given)	FMDV RLuc inconclusive, FMDV FLuc 20µM
N#Cc1ccc(C(=O)Nc2ccc3nc(CCc4ccccc4)[nH]c3c2)cc1	none
CCN(CC)C(=S)Sc1ccc([N+](=O)[O-])cc1	FMDV FLuc 2µM
O=c1c2cnc(N3CCc4ccccc4C3)nc2ccn1-c1ccccc1	FMDV RLuc inconclusive, FMDV FLuc 25.1µM
CCc1ccc(OCCn2c(C3CC(=O)N(Cc4ccc(F)cc4)C3)nc3ccccc32)cc1 (stereo not given)	FMDV RLuc inconclusive
Cc1cccc(NC(=O)CCl)c1	FMDV RLuc 31.6µM, FMDV FLuc inconclusive
COc1ccc(C(=O)Nc2cnc3c(cnn3C(C)C)c2)cc1S(=O)(=O)N1CCCC1	FMDV RLuc inconclusive, FMDV FLuc 31.6µM
CCOc1ccc(NC(=O)c2ccc3ccccc3n2)cc1OCC	none
O=C1c2ccccc2C(=Cc2ccsc2)c2ccccc21	none
CNC(=S)NNC(=O)c1cccc(Cl)c1	none
CNc1nc2c(c(=O)n(C)c(=O)n2C)n1CC(O)COc1ccc(OC)cc1 (stereo not given)	FMDV RLuc 22.4µM, FMDV FLuc inconclusive
Brc1ccc(OCc2ccccc2)c(CNCC2CCNCC2)c1	none
CCN(CC)C(=S)SC(C(=O)c1ccccc1)c1ccccc1 (stereo not given)	none
CC(=O)c1c(C)[nH]c(C(=O)C(C)OC(=O)c2ccc(F)cc2)c1C (stereo not given)	none
O=C(Nc1ccc(-n2cccn2)c(F)c1)C1CCN(C(=O)c2ccco2)CC1	none
O=c1c2cnc(N3CCc4ccccc4C3)nc2ccn1-c1cc(Cl)cc(Cl)c1	none
COc1ccccc1Nc1nc2nccc(-c3cccnc3)c2c(=O)[nH]1	none
COc1ccc(C)cc1NS(=O)(=O)c1ccc(-c2cnc(C3CC3)o2)cc1	FMDV RLuc 15.8µM, FMDV FLuc 14.1µM
COc1ccc(C)cc1NC(=O)Cn1c(=O)oc2cc(S(=O)(=O)N3CCCCCC3)ccc21	none
O=C(Cn1c(=O)oc2cc(S(=O)(=O)N3CCCCCC3)ccc21)NCc1ccccc1Cl	FMDV RLuc inconclusive, FMDV FLuc 28.2µM
CSc1nc2c(c(=O)n(C)c(=O)n2C)n1Cc1cccc2ccccc12	FMDV RLuc 14.1µM, FMDV FLuc 15.8µM
N#Cc1ccccc1CNc1ccc(Br)cc1F	none
CCC(C(=O)Nc1sc2c(c1C#N)CCCC2)n1cnc2c1c(=O)n(C)c(=O)n2C (stereo not given)	none
CC(C(=O)Nc1sc2c(c1C#N)CCCCC2)n1cnc2c1c(=O)n(C)c(=O)n2C (stereo not given)	FMDV RLuc 14.1µM, FMDV FLuc inconclusive
CCOc1ccccc1NC(=O)CN(C)S(=O)(=O)c1ccc2nc(C)sc2c1	FMDV RLuc 31.6µM, FMDV FLuc inconclusive
CCOc1ccc(CN(CC)Cc2cc(=O)n3[nH]c(-c4cccc(C)c4)cc3n2)cc1	none
COc1ccccc1CNC(=O)Cn1c(=O)ccc2cc(S(=O)(=O)N3CCC(C)CC3)ccc21	none
COc1cccc(NC(=O)CN(C)S(=O)(=O)c2ccc3nc(C)sc3c2)c1	none
CC(=O)c1c(C)[nH]c(C(=O)C(C)OC(=O)c2ccc(F)cc2Cl)c1C (stereo not given)	FMDV RLuc 8.91µM, FMDV FLuc 20µM
Cc1ccc(OCC(O)Cn2c(N)nc3c2c(=O)n(C)c(=O)n3C)cc1 (stereo not given)	none
CCc1c(C)sc(NC(=O)Cc2c(Cl)cccc2Cl)c1C#N	none
O=C(CCc1ccco1)Nc1ccc(N2CCOCC2)cn1	none
Cc1cccc2c(C(=O)NCc3ccco3)cc(-c3cccnc3)nc12	none
CCCn1c(-n2nc(C)cc2C)nc2c1c(=O)n(CCc1ccccc1)c(=O)n2C	FMDV RLuc inconclusive
CC(C)n1ncc2cc(NC(=O)c3cc(S(=O)(=O)N4CCCCC4)ccc3N3CCCC3)cnc21	none
COc1cc(/C=N/O)c(Br)cc1OCc1ccccc1Cl	none
Cc1ccc(S(=O)(=O)NCCO)cc1C(=O)O	none
CCOc1ccc(C2NC(=O)NC(CS(=O)(=O)c3cc(Cl)ccc3OC)=C2C(=O)OC)cc1 (stereo not given)	none
CC1CC(C)CN(C(=O)c2ccc(C(C)(C)C)cc2)C1 (stereo not given)	none
COc1ccc(/C=C\c2onc(C)c2S(=O)(=O)N2CCC(C(=O)Nc3ccc(F)cc3F)CC2)cc1	FMDV RLuc 28.2µM, FMDV FLuc 31.6µM
Cc1ccc(NC(=O)CN2C(=O)NC(Cc3c[nH]c4ccccc34)C2=O)cc1F (stereo not given)	none
Fc1ccc(COc2cccc(CNCC3CCNCC3)c2)cc1	FMDV RLuc 31.6µM, FMDV FLuc inconclusive
COc1ccccc1CNC(=O)Cn1c(=O)oc2cc(S(=O)(=O)N3CCC(C)CC3)ccc21	FMDV RLuc inconclusive, FMDV FLuc 28.2µM
CC(C)CCn1c(C2CC(=O)N(Cc3ccc(F)cc3)C2)nc2ccccc21 (stereo not given)	FMDV RLuc 17.8µM, FMDV FLuc 17.8µM
O=C(Nc1nc(-c2ccc(Cl)cc2Cl)cs1)C1CCN(C(=O)c2ccco2)CC1	FMDV RLuc 35.5µM, FMDV FLuc inconclusive
Cc1ccc(CNS(=O)(=O)c2ccc(-c3cnc(C4CC4)o3)cc2)cc1	none
CC(=O)c1c(C)[nH]c(C(=O)C(C)OC(=O)c2cc(Cl)ccc2F)c1C (stereo not given)	none
O=C(Cn1c(=O)oc2cc(S(=O)(=O)N3CCCCC3)ccc21)NCc1ccc(F)cc1	none
CCCn1nc(C(=O)Nc2nc(C(C)=O)cs2)c2ccccc2c1=O	none
CC(=O)c1c(C)[nH]c(C(=O)C(C)N(C)Cc2cccc(F)c2)c1C (stereo not given)	FMDV RLuc 3.98µM, FMDV FLuc inconclusive
Cc1ccc(NC(=O)Cn2c(=O)oc3cc(S(=O)(=O)N4CCCCC4)ccc32)c(C)c1	FMDV RLuc 8.91µM, FMDV FLuc inconclusive
Cc1c(S(=O)(=O)N2CCCC2c2ccc(Cl)cc2)cnn1C(F)F (stereo not given)	none
O=C(Nc1ccc2oc(-c3cccnc3)nc2c1)c1ccc(Cl)cc1	none
O=C1Cc2cc(C(=O)CSc3ccc4c(c3)OCCCO4)ccc2N1	none
CC(=O)C1=C(C)Oc2ncn3nc(COc4cccc(C)c4C)nc3c2C1c1ccco1 (stereo not given)	none
Cc1cc(C)n(-c2nc3c(c(=O)n(CCc4ccccc4)c(=O)n3C)n2CCC(C)C)n1	FMDV RLuc 5.01µM, FMDV FLuc inconclusive
Cc1ccc(CN(Cc2cc(=O)n3[nH]c(-c4cccc(C)c4)cc3n2)CC(C)C)cc1	FMDV RLuc 25.1µM, FMDV FLuc inconclusive
